PGE2 EP2 inh = human EP2 receptor antagonists, primary screen, TR-FRET cAMP, C6 glioma cells. C6 glioma cells expressing human EP2; cells stimulated with saturating PGE2. Prostaglandin E2 receptor EP2 subtype (Homo sapiens), P43116. inhibition, % at 25 µM. 0.52% of 260,000 active;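 active means percent inhibition above 40 after rounding to a whole number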;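 further: rat C6 glioma host cells with rolipram phosphodiesterase inhibitor present; the protocol text gives 20 µM as final concentration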
Target sequence (P43116 whole entry, looked up): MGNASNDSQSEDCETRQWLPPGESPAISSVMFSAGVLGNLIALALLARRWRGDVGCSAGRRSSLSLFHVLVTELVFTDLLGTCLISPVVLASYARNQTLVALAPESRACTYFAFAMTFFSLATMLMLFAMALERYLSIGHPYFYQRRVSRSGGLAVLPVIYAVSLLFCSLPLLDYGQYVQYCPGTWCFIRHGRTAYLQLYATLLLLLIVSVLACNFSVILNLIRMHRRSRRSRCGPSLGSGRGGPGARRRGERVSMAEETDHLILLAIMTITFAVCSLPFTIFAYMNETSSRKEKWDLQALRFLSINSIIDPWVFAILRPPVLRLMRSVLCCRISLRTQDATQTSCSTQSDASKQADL
CHT inh = inhibitors of human choline transporter CHT; CHT-expressing cells, membrane potential dye, choline response; stronger effect = lower value; B-score at 10 µM; 0.86% of 310,000 active;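 active means B-score over 3 SD under the library average, and starting fluorescence ratio not unusually high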;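 further: choline stimulus applied at its EC90 after an EC20 pre-addition; B-score computed on integrated fluorescence ratio after choline addition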
CHT PAM = CHT positive allosteric modulators, primary screen, cell-based, membrane potential dye, choline EC20; High affinity choline transporter 1 (Homo sapiens), Q9GZV3; CHT-expressing cells; stronger effect = higher value; LV-AA mutant CHT in HEK293 cells; B-score at 10 µM; 0.49% of 310,000 active; AID 488977, 2010;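 active means initial fluorescence not abnormally high and integrated response B-score, plate-corrected, over 3 SD above library mean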
EP2 mod = EP2 receptor modulators, cAMP readout, primary screen, cell-based, HTRF cAMP, PGE2 stimulation; Prostaglandin E2 receptor EP2 subtype (Homo sapiens), P43116; EP2-expressing cells, cAMP HTRF FRET, PGE2 co-stimulation; induction, % at 25 µM; 0.83% of 260,000 active;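 active means compounds whose cAMP rise, as percent of the full-agonist control response, exceeds 60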;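 further: rat C6 glioma line stably carrying human EP2 under a CMV promoter; the protocol text gives 20 µM as final concentration; 100% = response of wells given 1 µM PGE2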
CHT act confirm = CHT activators, confirmation, cell-based, membrane potential dye, duplicate. shares compounds with CHT PAM. 91% of 2,500 active. CHT-expressing cells, membrane potential dye fluorescence (FDSS); % of choline EC20–EC90 response window; HEK293 expressing CHT LV-AA mutant; choline added at its EC20. activation, % at 10 µM;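 active means primary screen active, with duplicate mean activation above negative control mean plus 3 SD, cut at about 11% in these data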
HEK293 MP dye = membrane potential response in parental HEK293 cells, counter-screen for CHT activator project, cell-based, membrane potential dye; membrane potential dye fluorescence (FDSS); measured after EC20 choline addition; 62% of 2,500 active; ratio readout change at 10 µM, hits read low; shares compounds with CHT PAM;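 active means duplicate-averaged ratio beyond 3 SD from buffer wells, up or down, though filed actives are nearly all decreases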
An asterisk follows results filed as active; i = inactive; . = not tested or not shown. Sampled rows, rich in hits. Any-hit rate of the full collection: about 2.1%.

SMILES | PGE2 EP2 inh | CHT inh | CHT PAM | EP2 mod | CHT act confirm | HEK293 MP dye
COc1ccc(NC(=O)COC(=O)c2c3c(nc4ccccc24)CCCC3)cc1Cl | 25.8 | i | i | -31.7 | 12.8* | i
Cc1cc2cc(C#N)c(SCC(=O)Nc3c(C)cccc3C)nc2cc1C | 20.5 | . | . | 34.4 | . | .
CCCc1sc(NC(=O)c2ccc(F)cc2)nc1-c1ccc(OC)c(OC)c1 | 7.9 | . | . | 17.6 | . | .
Cc1cc(C)nc(NC(N)=NC(C)c2ccccc2)n1 (stereo unspecified) | 10.3 | i | 6.31* | -69.5 | 44.9* | -33.9*
O=C(Nc1ccc2oc(-c3cccnc3)nc2c1)c1ccccc1 | 20.1 | . | . | 0.9 | . | .
CCc1nn(CC(=O)N2CCCCC2C)c(=O)c2cc3sccc3n12 (stereo unspecified) | . | . | . | -45.7 | . | .
CCCCn1c2c(c(=N)c3c1CCC3)CCC2 | 16.6 | i | 7.4* | 3.6 | 34.6* | -51.6*
COc1ccc(-c2nnc3n2N=C(C)CS3)cc1 | 5.7 | i | i | 5.7 | . | .
CCc1ccc2[nH]c(=O)c(CN(Cc3cccnc3)C(c3nnnn3C3CCCCC3)C(C)C)cc2c1 (stereo unspecified) | 12.5 | . | . | 45.0 | . | .
Cc1cc(C)c2cc3c(ccn3C3OC[C@H](O)[C@H](O)[C@H]3O)cc2n1 (stereo partly specified) | 6.4 | i | i | 9.8 | 62.0* | -45.9*
NC(N)=Nc1nc(-c2ccccc2)c2cc(F)ccc2n1 | 12.3 | i | i | -10.6 | 28.8* | -47.8*
CC[n+]1c(C)sc2c3ccsc3ccc21 | 6.2 | i | 10.4* | -18.2 | 48.2* | -49.7*
CCCCCCCCCn1c2c(c(=N)c3c1CCC3)CCC2 | 8.7 | i | 10.9* | -3.8 | 81.8* | -61.3*
Cc1cc(C)c2cc(C#N)c(N3CCCC3)nc2c1 | 4.3 | i | i | 54.3 | . | .
CC[n+]1c(/C=C/N(C)c2ccccc2)oc2ccc(F)cc21 | 6.8 | i | i | 3.1 | 29.9* | -39.2*
C[n+]1ccc(/C=C/c2cccs2)cc1 | 6.9 | i | i | 20.1 | 61.6* | -41.8*
O=C1C(NS(=O)(=O)c2cccs2)=C(N2CCOCC2)C(=O)c2ccccc21 | 5.0 | i | 7.17* | 8.4 | 40.8* | -40.5*
N=c1c2c(n(Cc3ccc(F)cc3)c3c1CCC3)CCC2 | -0.1 | i | 7.09* | -9.6 | 48.6* | -50.5*
C=CCn1c(SCC(=O)Nc2ccc(Cl)cc2)nc2sc3c(c2c1=O)CCC3 | 9.5 | . | . | -57.6 | . | .
Cc1nc(N(C)Cc2ccccc2)c2c(C)c(C)sc2n1 | . | i | i | . | 26.1* | i
O=C(c1cccc(N2CCCCS2(=O)=O)c1)N1CCn2c(nnc2C2CC2)C1 | 5.5 | . | . | -29.6 | . | .
Cc1ccc(C)c(Cn2c3ccccc3n3c(SCC(=O)N4CC(=O)Nc5ccccc54)nnc23)c1 | 9.6 | . | . | -7.9 | . | .
O=C(COC(=O)c1c2c(nc3ccccc13)CCCCC2)NCc1ccc2c(c1)OCO2 | 0.5 | i | 8.71* | -39.1 | 35.8* | i
CCOC(=O)c1sc2nc(CN3CCCCC3)nc(Cl)c2c1C | 5.8 | i | i | 15.6 | . | .
Cc1sc2nc(CN3CCCC3)nc(NCc3ccncc3)c2c1C | 6.0 | i | 6.32* | 17.6 | 32.5* | -34*
SMILES | PGE2 EP2 inh | CHT inh | CHT PAM | EP2 mod | CHT act confirm | HEK293 MP dye
CN=C1c2c(-c3ccccc3)c3cc(OC)ccc3n2CCN1C | 28.9 | i | 8.02* | -35.2 | 43.1* | -52.7*
CNC(=S)Nc1cc(S(=O)(=O)Nc2cc(Cl)ccc2Cl)ccc1N1CCCC1 | . | i | i | . | 14.4* | i
Cc1ccc(N(CC(=O)N/N=C/c2cc(C)n(-c3ccccc3)c2C)S(C)(=O)=O)c(C)c1 | 16.9 | i | i | 21.9 | 24.0* | i
Cc1cccc(N=Cc2[nH]c3ccc(Br)c(Cl)c3c2O)c1 | 8.2 | i | i | -52.4 | 11.9* | i
O=C1c2cc([N+](=O)[O-])ccc2-c2ncccc21 | 12.6 | i | 6.97* | -6.0 | 62.8* | -40.8*
COc1cccc(NC(=O)CSc2nc3ccccc3s2)c1 | 6.3 | . | . | -65.6 | . | .
OCCCNc1nc(-c2ccc(Cl)cc2)nc2ccccc12 | . | i | i | . | . | .
CCCn1c(=O)c(C(=O)NCCCl)c(O)c2ccccc21 | 7.9 | . | . | 37.3 | . | .
Cc1cc(C)n(CC(C)C(=O)N2C3CCC2CC(c2ccc(F)cc2)C3)n1 (stereo unspecified) | . | . | . | 4.8 | . | .
Fc1ccc(C(c2nnnn2C2CCCC2)N(Cc2ccco2)CC2CCCO2)cc1 (stereo unspecified) | 6.5 | i | 8.63* | 13.8 | 45.5* | i
O=c1c2cnn(-c3ccccc3)c2nc(-c2cccs2)n1-c1ccc(Br)cc1 | 19.0 | i | i | 31.8 | 13.6* | i
CCn1c(C(=O)NCCCc2ccccc2)cc2sccc21 | 11.4 | i | 6.56* | -53.2 | 25.1* | i
COC(=O)c1cc(C(=O)N2CCN(c3ccccc3OC)CC2)cc([N+](=O)[O-])c1 | 2.2 | i | 6.77* | -16.5 | 13.0* | i
CCC[n+]1c(C)sc2c(OC)ccc(OC)c21 | 2.6 | i | 11.9* | 16.0 | 47.1* | i
C[n+]1cccc2c(Br)ccc([O-])c21 | 12.4 | i | 6.42* | -3.5 | 58.0* | -47.6*
CSc1nnnn1-c1c(C)cccc1C | 7.5 | i | i | 20.3 | . | .
CCn1c(C)[n+](Cc2ccccc2)c2ccc(C(=O)OC)cc21 | 10.4 | i | 10.3* | -7.2 | 27.4* | -66.9*
Cc1occc1-c1nnc(SCC(=O)NC2CCCC2)n1CCc1ccccc1 | 9.9 | . | . | -47.2 | . | .
COc1ccc(C(C)n2c(C)c3c(C)nnc(C)c3c2C)cc1 (stereo unspecified) | 4.7 | i | 6.61* | -2.8 | 55.7* | -44.9*
COc1ccccc1-n1cnc2cc(NCc3cccs3)ccc21 | 18.2 | i | 6.97* | -4.9 | 59.4* | i
Cc1cc2cc(C(c3nnnn3CC3CCCO3)N3CCCc4ccccc43)c(=O)[nH]c2cc1C (stereo unspecified) | -0.2 | . | . | 22.8 | . | .
CCCn1c(C)cc(=O)c2cc(NC(=O)c3cnccn3)ccc21 | 13.5 | i | i | -18.4 | 40.8* | -79.9*
O=C(O)CC/C(=N\Nc1ccc(S(=O)(=O)N2CCCC2)cc1[N+](=O)[O-])c1cccs1 | 14.8 | . | . | -2.1 | . | .
CN1CCc2c(sc3nc(SCC(N)=O)n(-c4ccccc4)c(=O)c23)C1 | 8.9 | i | i | 23.0 | 40.5* | -33.8*
CCOC(=O)C1CCCN(C(=O)C2CCC(CNS(=O)(=O)c3ccc(NC(C)=O)cc3)CC2)C1 (stereo unspecified) | 11.2 | i | i | 9.3 | 6.0 | i
CC1CCC2(CC1)NC(=O)N(CC(=O)Nc1sc3c(c1C(N)=O)CCC3)C2=O (stereo unspecified) | 2.7 | i | i | -1.1 | . | .

High-throughput results: PubChem BioAssay, several laboratories
